Test results taken from the supplement of paper PMC3334620.
Over roughly 33,000 sequences, “E-score (-0.5 to 0.5)” has its median near -0.021; the highest 2% begin near 0.32. The full list was thinned out, with the highest values kept by preference.

What follows are sequences tested against T1, Zap1 (UniProt P47043) (assay: PBM E-score (8-mer binding enrichment) (E-score (-0.5 to 0.5)); higher = stronger / more preferred TF binding). Conditions: protein concentration: 200 nM; construct: GST-full length.
T1 sequence: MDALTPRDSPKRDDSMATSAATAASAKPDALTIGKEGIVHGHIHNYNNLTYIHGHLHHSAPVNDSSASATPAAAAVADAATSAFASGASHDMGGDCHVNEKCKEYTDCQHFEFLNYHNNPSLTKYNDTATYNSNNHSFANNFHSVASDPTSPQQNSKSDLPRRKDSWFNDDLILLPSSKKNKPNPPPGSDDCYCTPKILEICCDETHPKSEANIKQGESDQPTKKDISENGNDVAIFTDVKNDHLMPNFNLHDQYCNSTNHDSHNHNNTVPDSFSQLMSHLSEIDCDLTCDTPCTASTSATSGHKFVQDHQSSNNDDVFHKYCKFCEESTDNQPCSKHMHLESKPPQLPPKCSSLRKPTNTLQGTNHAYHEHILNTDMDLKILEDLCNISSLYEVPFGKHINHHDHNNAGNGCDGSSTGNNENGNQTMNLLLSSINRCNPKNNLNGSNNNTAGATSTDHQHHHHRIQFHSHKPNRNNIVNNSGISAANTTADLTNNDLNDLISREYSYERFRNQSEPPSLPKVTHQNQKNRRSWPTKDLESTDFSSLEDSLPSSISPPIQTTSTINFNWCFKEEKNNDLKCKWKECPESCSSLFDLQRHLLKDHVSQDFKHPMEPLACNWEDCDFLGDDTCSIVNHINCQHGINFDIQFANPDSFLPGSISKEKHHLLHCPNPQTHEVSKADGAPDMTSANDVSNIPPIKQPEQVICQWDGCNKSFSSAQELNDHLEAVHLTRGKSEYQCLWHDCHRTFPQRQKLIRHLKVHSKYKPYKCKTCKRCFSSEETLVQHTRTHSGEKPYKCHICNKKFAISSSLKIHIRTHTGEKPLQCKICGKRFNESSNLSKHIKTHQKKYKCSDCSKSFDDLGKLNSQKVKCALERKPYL
Method in brief: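 Universal all-10-mer Agilent arrays, double-stranded by primer extension on fresh or once-stripped slides, were probed with about 100-200 nM GST-tagged yeast transcription factors made by PURExpress. Fluorescent anti-GST detected bound protein, and masliner normalised the scans. E-scores from the Universal PBM Analysis Suite were given to each ungapped eight-base word pooled with its reverse complement.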

Sequence | PBM E-score
ACAGTATG | 0.0365
AAGGTACC | 0.445
ACTAACCC | 0.271
AGATTAAA | 0.2
ACCTCGCG | 0.109
GTGCCCTA | -0.314
CCCCCACC | -0.378
AACCCTGG | 0.392
CGTAGTTC | -0.125
TACAACAA | 0.276
GACAGCCA | -0.146
CCCCATTC | -0.0769
CACCCTCC | 0.326
CGTTAACC | 0.294
AACCAGAT | 0.142
CGGGGTTC | 0.168
GGTACCCA | 0.411
AAGGGGTC | 0.264
AAAGGTCC | 0.245
AAGTTGAT | -0.14
CTATATAA | 0.24
TAAAGGTA | 0.34

Sequence | PBM E-score
AACCCTCT | 0.27
GCTTGACC | 0.214
CAGACAGG | -0.0636
ACAAAGGC | 0.0392
AACCCACG | 0.156
ATTAACCA | 0.246
GAGTTTAA | 0.121
ATTTGCCG | -0.168
AGCGGTTG | 0.216
AAACTTAT | 0.19
ATTTTTTC | 0.0779
GTACCCCA | 0.35
GCGGTAAA | 0.165
GCATAACC | 0.414
AACCCGGG | 0.324
ACGGTAAC | 0.364
ACACAATC | 0.00143
AACCTGAA | 0.144
ATGGGTCG | 0.0454
AGGGTTTC | 0.232
CGTTATAA | 0.247
CGTATCGA | -0.133

Sequence | PBM E-score
CGTGGTAA | 0.0908
ACCGCACT | 0.109
GGAACCTA | 0.146
AAAGGACA | 0.177
GAGGTTGC | 0.238
ACGCAAAA | -0.024
CAGTACAG | 0.091
ATTGGTTA | 0.402
CTAGGTAA | 0.0356
AGGTCACA | 0.359
CCTTATAC | 0.0827
GCTAACCC | 0.32
CACCTATA | 0.0311
ACACTTAT | -0.101
AGTGCCCC | -0.156
CGTGAAGC | -0.326
GCCCAGAA | -0.0621
ACACAAGG | 0.132
CTTACCAA | 0.0782
GCGTCCCC | -0.249
GGAACCAC | 0.0961
TACCGTGA | 0.247

Sequence | PBM E-score
ATGACCAC | 0.289
CACCTTAC | 0.148
CCCCCTTA | -0.365
ACCCTCCA | 0.341
GAAGGTAC | 0.178
GTACCCGA | 0.184
AGCCTTAA | -0.0565
AAGGGTGC | 0.134
AACGGCGA | 0.0503
CTGGGTTA | 0.369
ATGACCCA | 0.397
GCGTTGAC | -0.0667
CATTGGAG | -0.0511
CAGTATAA | 0.197
TAACCATA | 0.44
AAAGTAGT | 0.0501
CTAACCGA | -0.035
GAGGGTCA | 0.397
AACCTCTT | 0.397
GTAACCCA | 0.468
